Results published in PubChem BioAssay (Tox21).
Records with an inconclusive call do not appear. Values without a mark were called inactive. The source made the active and inactive calls. Calls follow the shape of the dose curve; as a rule, active = well fitted activation curve with a large enough effect in the repeat runs; inconclusive = weak or mixed curves; inactive = flat fitted curve, though single readings scatter.

assay: A CellTox Green Cytotoxicity Assay to monitor cytotoxicity in HEK293 cells - 24 hour (AID 1224875); conditions: CellTox Green fluorescence; series mostly up to 76.8 µM; activity change: at the top concentration; also: nearly all actives have a fitted effect of over 45% in size
Procedure, shortened: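 Nonlytic real-time cytotoxicity: HEK293 + CellTox Green reagent plated, 5 h preincubation, pintool compound addition (23 nL in DMSO), 37 C for 40 h, fluorescence measured at successive time points.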
% is scaled to controls: 0 for no effect and ±100 for the full control effect; potency is read from the fitted curve at half-maximal effect.

Row | SMILES | activity change | Potency
1 | O=C(NCC1CN(c2ccc(N3CCOCC3=O)cc2)C(=O)O1)c1ccc(Cl)s1 (stereo not given) | -12.3% [at 35.3 µM, active compounds read high] | 
2 | CC(COCCO)OCCO (stereo not given) | 0.193% | 
3 | CCC(C)(C)CC | -5.6% | 
4 | CCN(CC)CCNc1ccc(CNC=O)c2sc3ccc(OC)cc3c(=O)c12 | 0.551% | 
5 | CC[N+](C)(CC)CCOC(=O)C(O)(c1ccccc1)C1CCCCC1 (stereo not given) | -8.02% [at 35.3 µM, active compounds read high] | 
6 | CN1CCC(N(Cc2cccs2)c2ccccc2)CC1 |  | 19 µM (active)
7 | C=C(C)C(=O)OCC | -3.78% | 
8 | C[N+]1(CC2COC(c3ccccc3)(C3CCCCC3)O2)CCCCC1 (stereo not given) | 2.8% [at 35.3 µM, active compounds read high] | 
9 | NCCCN1CCOCC1 | -1.8% | 
10 | CC(=O)[O][Al] | -7.17% | 
11 | NC(=O)C(c1ccccc1)(c1ccccc1)[C@@H]1CCN(CCc2ccc3c(c2)CCO3)C1 |  | 21.3 µM (active)
12 | CC(=O)[O][Al][O]C(C)=O | -2.75% | 
13 | CCCCOC(=O)CCCCCCCC(=O)OCCCC | -13.1% | 
14 | CCCCC(CC)COC(=O)CCCCCCCCC(=O)OCC(CC)CCCC (stereo not given) | -21.1% | 
15 | CN(C)CCOC(c1ccccc1)c1ccc(Br)cc1 (stereo not given) | 21.6% [at 35.3 µM, active compounds read high] | 
16 | O=C(OCCCCCCOC(=O)c1ccccc1)c1ccccc1 | 14.2% | 
17 | C[Si](C)(CCCN)O[Si](C)(C)CCCN | -3.17% | 
18 | CCC(C)O (stereo not given) | -2.48% | 

Row | SMILES | activity change | Potency
19 | Nc1cccc([N+](=O)[O-])c1 | 1.76% | 
20 | NS(=O)(=O)c1ccc(N2CCCCS2(=O)=O)cc1 | -4.04% [at 35.3 µM, active compounds read high] | 
21 | Cc1ncc(CO)c(C=O)c1O | 0.0585% [at 35.3 µM, active compounds read high] | 
22 | OC[C@H]1O[C@@H](OCCc2ccc(O)cc2)[C@H](O)[C@@H](O)[C@@H]1O | -10.6% [at 35.3 µM, active compounds read high] | 
23 | Nc1ccc([N+](=O)[O-])c(C(F)(F)F)c1 | -8.01% [at 35.3 µM, active compounds read high] | 
24 | O=C(O)c1nc(Cl)c(Cl)c(Cl)c1Cl | -8.69% | 
25 | CC(C)OC(=O)C(C)N(C(=O)c1ccccc1)c1ccc(F)c(Cl)c1 (stereo not given) | 14.1% | 
26 | C[C@@H](c1ncncc1F)C(O)(Cn1cncn1)c1ccc(F)cc1F (stereo not given in full) | -11.3% [at 35.3 µM, active compounds read high] | 
27 | OC(C#CCN1CCCC1)(c1ccccc1)c1ccccc1 | 3.04% [at 35.3 µM, active compounds read high] | 
28 | CCC(Cl)CCC(Cl)C(Cl)CC(Cl)C(Cl)C(Cl)CCl (stereo not given) | -8.4% | 
29 | O=[N+]([O-])c1ccc(NCCO)c(OCCO)c1 | -0.163% | 
30 | CC(C)(O)c1ccc(CNC(=O)c2cccnc2Oc2ccc(F)cc2)cc1 | 4.76% | 
31 | CC(CSC(=O)c1ccccc1)C(=O)N1C[C@@H](Sc2ccccc2)C[C@H]1C(=O)O (stereo not given in full) | 3.46% [at 15.8 µM, active compounds read high] | 
32 | CCCCC/C=C\C/C=C\CCCCCCCC(=O)NC(C)c1ccccc1 (stereo not given) | 3.94% [at 35.3 µM, active compounds read high] | 
33 | CN1Cc2cc(C(=O)N3CCC(C4CCNCC4)CC3)ccc2NC(CC(=O)O)C1=O (stereo not given) | -1.27% [at 35.3 µM, active compounds read high] | 
34 | COc1cc2nc(N(C)CCCNC(=O)C3CCCO3)nc(N)c2cc1OC (stereo not given) | 0.0085% [at 35.3 µM, active compounds read high] | 
35 | COC(C)(C)CCO | 9.22% | 
